This note sets out measurements from PubChem BioAssay.

Test [1] in a line: yeast TOR pathway RPL19A-GFP modulators, primary screen, cell-based, S. cerevisiae, multiplex flow cytometry (AID 1862; in the data active means percent of DMSO control GFP below about 86%;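 further: lower values mimic rapamycin by blocking the RPL19A rise seen in DMSO cells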). The settings on record: S. cerevisiae RPL19A-GFP strain, flow cytometry fluorescence, 3 h; at 10 µM; stronger effect = lower value. In general terms: A flow cytometer gives signals particle by particle.
Test [2] can be described thus: modulators of MEP2-GFP levels in yeast, primary screen, S. cerevisiae, multiplex flow cytometry (AID 1867;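 active means GFP response, as percent of the DMSO control, above the screen-wide mean plus 3 SD, about 139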;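 further: median GFP channel fluorescence of barcode-gated MEP2-GFP cells measured by flow cytometry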). The note with it: S. cerevisiae MEP2-GFP strain, 3 h, at 10 µM, stronger effect = higher value, 100% means same as DMSO wells.
Test [3] can be described thus: modulators of CIT2-GFP expression in yeast, primary screen, S. cerevisiae, GFP fusion, multiplex flow cytometry (AID 1870;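 active means percent response above a set limit, the screen-wide mean plus 3 SD, cut at about 130% in these data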;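 further: barcoded CIT2-GFP strain pooled with four other GFP strains with rapamycin as positive control; median GFP fluorescence per well over plate mean of DMSO wells so 100% = DMSO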). The settings on record: 3 h, at 10 µM, stronger effect = higher value.
Test [4] can be described thus: modulators of LAP4-GFP expression in yeast, primary screen, S. cerevisiae, multiplex flow cytometry (AID 1873;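 active means GFP signal, as percent of the solvent control, above the screen mean plus 3 SD, about 149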). The settings on record: 3 h, at 10 µM, stronger effect = higher value.
Test [5] in a line: modulators of AGP1-GFP expression in yeast TOR pathway, primary screen, cell-based, multiplex flow cytometry, S. cerevisiae (AID 1887;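 active means GFP signal above the screen-wide mean plus 3 SD, that is over about 124.5% of the solvent control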;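 further: AGP1-GFP fusion strain of S. cerevisiae within a five-strain barcoded multiplex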). The settings on record: 3 h, at 10 µM, stronger effect = higher value.
Test [6] can be described thus: inhibitors of CD8+ T cell-vesicle binding, pilot screen, LFA-1/ICAM-1 modulator project, MLPCN validation set, flow cytometry (AID 2523;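 active means response below a set limit, under 55% cells CD8-positive and vesicle-bound, and CD8 cells' 90th-percentile brightness under 279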;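 on vesicle binding response: mean PE anti-B7-1 fluorescence of CD8+ cells relative to row control; 100% = QL9-loaded vesicles with DMSO vehicle in the same plate row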). The settings on record: 2C mouse CD8+ T cells, at 7 µM, stronger effect = lower value; double positive events: measured here: CD8+/vesicle+ event percentage.
The target in test [7] is Integrin beta-1 (Homo sapiens) + Integrin alpha-4 (Homo sapiens) (UniProt P13612+P05556). As to the kind of experiment: inhibition of HUTS-21 binding to VLA-4, pilot screen, VLA-4 allosteric modulator project, U937 cells, HUTS-21 mAb, flow cytometry, validation set (AID 2674).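 Further: antibody binding induced by the VLA-4 ligand LDV present at three times its Kd; 0% = LDV ligand with antibody and no compound and 100% = antibody without LDV.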 The settings on record: HUTS-21 LIBS mAb binding, at 6.7 µM, stronger effect = higher value, binding induced by LDV ligand.

A short description of test [8]: superoxide lowering in aged yeast cells, pilot screen, validation compound set (AID 2706;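 active means superoxide response below 65% of plate, a cut near 3 SD across the whole screen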;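 further: yeast exposed to compound for one week at 30 degrees C before staining; 100% = mean of all compound wells on the same plate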). The note with it: S. cerevisiae aging, superoxide DHE fluorescence; at 10 µM; stronger effect = lower value.
The target of test [9] is Beta-adrenergic receptor kinase 1 (Homo sapiens) (UniProt P25098). Put plainly: GRK2 binders displacing RNA aptamer, biochemical, validation, human GRK2, bead flow cytometry (AID 488806;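 active means aptamer binding inhibition above 30%, about 3 SD of noise from non-fluorescent compounds; inactive means inhibition at or below 30%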). The note with it: bead-bound GRK2, FAM-aptamer displacement, at 10 µM, stronger effect = higher value.
The target in test [10] is Beta-2 adrenergic receptor (Homo sapiens) (UniProt P07550). Put plainly: beta2AR agonists driving receptor internalization, pilot screen, cell-based, FAP fluorogen, flow cytometry, validation set (AID 504459;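 active means percent response above 42, roughly 3 SD of non-fluorescent test compounds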;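 further: agonist-driven loss of surface beta2AR via internalization measured by FAP dye flow cytometry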). The settings on record: Am2.2-beta2AR cells, FAP surface receptor flow cytometry; at 10 µM; stronger effect = higher value.
Test [11] concerns the target AP-2 complex subunit beta (Homo sapiens) (UniProt P63010). Put plainly: inhibitors of arrestin peptide binding to AP2, pilot screen, biochemical, validation set, GST-AP2 beads, flow cytometry (AID 504541;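 active means inhibition above 54%, about 3 SD of non-fluorescent compounds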;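 further: AP2 carries R879A mutation and is captured from E. coli lysate; bead-bound FITC arrestin peptide fluorescence measuring arrestin peptide binding to AP2; 0% = DMSO wells and 100% = excess unlabeled arrestin peptide control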). The settings on record: FITC arrestin peptide, at 10 µM, stronger effect = higher value, AP2 beta2 appendage fragment, R879A mutant.
The nature of test [12]: yeast V-ATPase proton transport modulators, S. cerevisiae, pHLuorin, HTS validation (AID 504600; in the data active means response above about 15%;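 further: plate controls were DMSO for no effect and reference compound for full effect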). The note with it: S. cerevisiae pHLuorin cytosolic pH, at 10 µM, stronger effect = higher value.
In test [13] the test system is anti-desmoglein-3 scFv antibody binding to human DSG3. As to the kind of experiment: inhibitors of anti-DSG3 scFv binding to DSG3, pilot screen, biochemical, validation compound set, bead-based, flow cytometry (AID 588368;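 active means binding below the plate cutoff, the plate median minus 3 SD, with a reading above zero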;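 further: signal is the median channel fluorescence of bead-bound GFP antibody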). The settings on record: Protein G beads, DSG3-Fc, scFv-GFP binding, at 10 µM, stronger effect = lower value.
Test [14] is described as follows: inhibitors of fungal efflux pumps CDR1, CDR2, MDR1, pilot screen, validation compound set, multiplex, phenotypic (AID 588506;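 active means efflux inhibition above 0.42, the validation set average plus 4 SD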;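 further: Nile Red retained in cells so higher fluorescence means more efflux inhibition; 0 = negative control wells and 1 = enniatin B 25 µM full block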). The settings on record: S. cerevisiae pump-expressing triplex, Nile Red efflux flow cytometry; at 10 µM; stronger effect = higher value; the pumps come from Candida albicans.
For test [15], the target named is ATP-binding cassette sub-family B member 6 (Homo sapiens) (UniProt Q9NP58). As to the kind of experiment: ABCB6 transporter inhibitors, pilot screen, K562-ABCB6 cells, flow cytometry, validation set (AID 588550;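 active means inhibition above the screen-wide mean plus 3 SD, about 51%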;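 further: 0% = DMSO wells and 100% = benzethonium chloride 70 µM positive control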). The settings on record: K562-ABCB6 porphyrin accumulation, 1 h, at 10 µM, stronger effect = higher value.
A short description of test [16]: promoters of myeloid differentiation in arrested cells, primary screen, cell-based, GFP/MAC1 double positive, flow cytometry, validation set (AID 588685;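 active means differentiation response of at least 50%, scaled between solvent and reference control, from cells with both markers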;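 further: compound exposure lasts four days before antibody staining and flow analysis; 0% = DMSO wells and 100% = 5 µM fulvestrant positive control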). The settings on record: ER-HoxA9 marrow cells, stronger effect = higher value, normalized: vehicle 0, fulvestrant 100.

The structures appear in SMILES notation. “And” between values parts separate entries of the source, which are not always exact repeats. Equal values may be shown once. Results filed as inconclusive are left out. More than one record can exist for a structure, and the calls need not agree. The source made the active and inactive calls.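 How the source made its calls, unless noted: active means inhibition above 50%, about 3 SD of the validation set; inactive means the rest.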

Broadly, the inhibition is the drop in the measured response relative to a control, in per cent.

ATP-binding cassette sub-family B member 6 (Homo sapiens), sequence (Q9NP58 whole entry, looked up): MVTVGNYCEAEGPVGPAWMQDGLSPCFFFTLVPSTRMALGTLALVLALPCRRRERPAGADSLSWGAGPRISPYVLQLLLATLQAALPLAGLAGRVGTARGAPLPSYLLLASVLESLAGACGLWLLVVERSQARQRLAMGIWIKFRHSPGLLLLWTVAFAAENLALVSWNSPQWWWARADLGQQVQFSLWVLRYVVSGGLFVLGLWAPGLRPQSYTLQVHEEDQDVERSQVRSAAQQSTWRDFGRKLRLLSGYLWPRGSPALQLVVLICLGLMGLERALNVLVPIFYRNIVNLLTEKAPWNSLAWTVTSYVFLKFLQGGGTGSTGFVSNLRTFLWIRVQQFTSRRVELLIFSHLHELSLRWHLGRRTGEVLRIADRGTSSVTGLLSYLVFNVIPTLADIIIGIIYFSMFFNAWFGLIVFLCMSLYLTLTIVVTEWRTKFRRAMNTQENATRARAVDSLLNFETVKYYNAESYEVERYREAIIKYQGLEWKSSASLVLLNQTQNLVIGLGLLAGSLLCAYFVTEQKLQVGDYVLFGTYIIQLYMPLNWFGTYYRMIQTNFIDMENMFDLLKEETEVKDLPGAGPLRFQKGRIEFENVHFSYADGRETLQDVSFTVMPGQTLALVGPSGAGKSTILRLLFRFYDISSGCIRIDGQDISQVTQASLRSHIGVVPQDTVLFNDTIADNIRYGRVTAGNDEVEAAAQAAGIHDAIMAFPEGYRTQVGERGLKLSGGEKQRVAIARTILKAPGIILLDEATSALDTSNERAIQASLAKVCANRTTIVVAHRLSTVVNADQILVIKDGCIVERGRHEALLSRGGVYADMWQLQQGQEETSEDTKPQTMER
Beta-adrenergic receptor kinase 1 (Homo sapiens), sequence (P25098 whole entry, looked up): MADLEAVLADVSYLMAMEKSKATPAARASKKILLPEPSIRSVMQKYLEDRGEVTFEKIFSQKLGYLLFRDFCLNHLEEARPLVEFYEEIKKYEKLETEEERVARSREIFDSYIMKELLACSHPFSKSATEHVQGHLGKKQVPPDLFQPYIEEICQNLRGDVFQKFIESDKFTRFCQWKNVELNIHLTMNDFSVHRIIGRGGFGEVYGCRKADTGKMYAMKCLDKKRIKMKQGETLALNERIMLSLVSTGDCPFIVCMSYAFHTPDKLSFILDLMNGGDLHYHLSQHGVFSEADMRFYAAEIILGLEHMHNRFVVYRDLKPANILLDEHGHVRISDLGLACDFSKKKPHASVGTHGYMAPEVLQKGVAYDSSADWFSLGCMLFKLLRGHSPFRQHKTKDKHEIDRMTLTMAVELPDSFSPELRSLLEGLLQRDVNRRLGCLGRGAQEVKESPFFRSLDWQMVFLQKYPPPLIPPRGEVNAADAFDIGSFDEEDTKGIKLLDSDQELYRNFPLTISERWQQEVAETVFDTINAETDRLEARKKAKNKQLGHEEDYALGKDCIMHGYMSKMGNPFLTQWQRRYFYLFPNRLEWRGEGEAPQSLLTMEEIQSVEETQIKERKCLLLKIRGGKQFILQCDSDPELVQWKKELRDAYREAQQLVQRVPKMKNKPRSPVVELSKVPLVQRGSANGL
Beta-2 adrenergic receptor (Homo sapiens), sequence (P07550 whole entry, looked up): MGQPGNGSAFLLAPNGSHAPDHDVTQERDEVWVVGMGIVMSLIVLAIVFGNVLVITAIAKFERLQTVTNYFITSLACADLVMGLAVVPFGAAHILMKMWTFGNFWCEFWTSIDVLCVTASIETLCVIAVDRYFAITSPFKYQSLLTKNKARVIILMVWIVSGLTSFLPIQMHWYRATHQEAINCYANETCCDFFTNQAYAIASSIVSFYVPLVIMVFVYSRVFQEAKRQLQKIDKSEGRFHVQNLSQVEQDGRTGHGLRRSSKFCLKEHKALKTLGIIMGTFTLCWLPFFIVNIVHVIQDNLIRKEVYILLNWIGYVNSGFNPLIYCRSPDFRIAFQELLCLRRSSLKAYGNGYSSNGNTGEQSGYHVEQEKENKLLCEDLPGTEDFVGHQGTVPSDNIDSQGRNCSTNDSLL
Integrin beta-1 (Homo sapiens) + Integrin alpha-4 (Homo sapiens), sequence (P05556 whole entry, looked up): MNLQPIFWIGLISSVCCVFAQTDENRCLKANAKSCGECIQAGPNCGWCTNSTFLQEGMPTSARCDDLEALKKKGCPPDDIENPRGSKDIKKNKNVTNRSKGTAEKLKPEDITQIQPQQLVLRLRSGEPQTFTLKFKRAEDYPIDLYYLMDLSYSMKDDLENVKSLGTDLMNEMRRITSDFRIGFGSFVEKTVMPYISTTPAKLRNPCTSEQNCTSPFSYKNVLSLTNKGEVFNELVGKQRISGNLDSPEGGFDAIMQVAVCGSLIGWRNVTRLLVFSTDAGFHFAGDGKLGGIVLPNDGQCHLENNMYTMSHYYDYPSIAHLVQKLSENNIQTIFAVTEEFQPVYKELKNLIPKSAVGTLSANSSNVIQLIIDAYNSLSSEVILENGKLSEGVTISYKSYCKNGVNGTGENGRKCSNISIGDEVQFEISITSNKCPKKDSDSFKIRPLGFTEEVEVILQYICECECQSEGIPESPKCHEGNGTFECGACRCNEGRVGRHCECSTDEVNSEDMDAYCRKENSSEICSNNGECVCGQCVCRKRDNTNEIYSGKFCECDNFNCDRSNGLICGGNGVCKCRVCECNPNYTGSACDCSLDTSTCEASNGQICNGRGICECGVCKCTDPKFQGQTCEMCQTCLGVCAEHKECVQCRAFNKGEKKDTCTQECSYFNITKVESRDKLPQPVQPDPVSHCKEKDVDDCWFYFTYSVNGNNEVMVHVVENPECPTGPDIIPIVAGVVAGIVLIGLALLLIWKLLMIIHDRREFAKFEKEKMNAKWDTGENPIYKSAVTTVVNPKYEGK
Integrin beta-1 (Homo sapiens) + Integrin alpha-4 (Homo sapiens), sequence (P13612 whole entry, looked up): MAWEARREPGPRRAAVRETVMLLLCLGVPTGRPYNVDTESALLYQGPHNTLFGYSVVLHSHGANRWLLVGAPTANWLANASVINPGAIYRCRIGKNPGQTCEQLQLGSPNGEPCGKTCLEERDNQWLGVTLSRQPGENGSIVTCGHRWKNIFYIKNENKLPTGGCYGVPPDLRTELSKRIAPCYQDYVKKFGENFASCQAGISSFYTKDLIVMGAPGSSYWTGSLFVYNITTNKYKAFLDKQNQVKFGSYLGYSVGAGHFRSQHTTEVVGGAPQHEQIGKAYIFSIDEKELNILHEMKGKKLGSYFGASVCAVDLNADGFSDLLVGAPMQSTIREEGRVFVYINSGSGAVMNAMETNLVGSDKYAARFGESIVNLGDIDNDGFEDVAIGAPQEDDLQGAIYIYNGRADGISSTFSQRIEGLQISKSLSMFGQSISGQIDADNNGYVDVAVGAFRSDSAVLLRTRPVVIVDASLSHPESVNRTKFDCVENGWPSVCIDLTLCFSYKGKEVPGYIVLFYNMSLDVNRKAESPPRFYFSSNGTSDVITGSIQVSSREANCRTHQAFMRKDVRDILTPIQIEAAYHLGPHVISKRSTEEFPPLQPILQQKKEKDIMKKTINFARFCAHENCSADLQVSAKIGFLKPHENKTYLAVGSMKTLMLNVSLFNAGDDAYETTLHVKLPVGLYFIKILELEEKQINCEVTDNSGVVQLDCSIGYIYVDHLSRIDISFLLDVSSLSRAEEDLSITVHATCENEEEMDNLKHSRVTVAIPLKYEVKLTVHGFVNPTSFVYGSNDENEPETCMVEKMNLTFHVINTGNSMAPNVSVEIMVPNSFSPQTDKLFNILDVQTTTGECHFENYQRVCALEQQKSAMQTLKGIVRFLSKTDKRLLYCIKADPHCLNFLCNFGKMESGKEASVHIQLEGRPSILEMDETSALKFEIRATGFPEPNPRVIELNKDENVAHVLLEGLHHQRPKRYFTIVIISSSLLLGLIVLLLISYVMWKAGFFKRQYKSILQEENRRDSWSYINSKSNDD
AP-2 complex subunit beta (Homo sapiens), sequence (P63010 whole entry, looked up, the tested form may be a part, one chain of several): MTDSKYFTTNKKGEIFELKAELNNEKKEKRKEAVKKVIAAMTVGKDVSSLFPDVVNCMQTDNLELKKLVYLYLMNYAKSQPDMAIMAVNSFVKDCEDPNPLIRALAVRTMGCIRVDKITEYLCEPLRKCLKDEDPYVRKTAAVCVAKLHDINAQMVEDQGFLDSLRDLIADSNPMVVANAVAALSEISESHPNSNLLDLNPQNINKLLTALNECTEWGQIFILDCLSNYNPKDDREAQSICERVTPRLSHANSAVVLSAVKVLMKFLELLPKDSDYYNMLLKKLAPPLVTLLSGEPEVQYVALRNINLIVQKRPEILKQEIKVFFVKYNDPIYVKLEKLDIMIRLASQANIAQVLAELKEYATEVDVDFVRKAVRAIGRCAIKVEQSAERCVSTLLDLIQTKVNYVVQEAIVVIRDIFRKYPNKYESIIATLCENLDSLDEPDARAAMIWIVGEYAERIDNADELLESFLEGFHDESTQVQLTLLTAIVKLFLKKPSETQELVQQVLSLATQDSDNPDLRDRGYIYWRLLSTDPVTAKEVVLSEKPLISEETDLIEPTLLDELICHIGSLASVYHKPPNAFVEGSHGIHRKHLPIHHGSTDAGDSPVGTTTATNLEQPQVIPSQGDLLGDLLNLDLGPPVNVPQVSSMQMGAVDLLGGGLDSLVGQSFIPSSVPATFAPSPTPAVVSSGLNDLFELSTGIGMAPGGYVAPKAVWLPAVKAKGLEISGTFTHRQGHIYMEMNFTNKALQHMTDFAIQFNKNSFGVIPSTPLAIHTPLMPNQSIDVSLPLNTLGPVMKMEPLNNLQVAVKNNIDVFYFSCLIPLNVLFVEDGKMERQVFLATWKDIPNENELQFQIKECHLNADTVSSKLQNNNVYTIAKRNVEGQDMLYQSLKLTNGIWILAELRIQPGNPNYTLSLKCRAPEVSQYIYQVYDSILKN

Turning to `COc1cc(Cc2cnc(N)nc2N)cc(OC)c1OC`, in test [1], the percent of DMSO control GFP is 100% (inactive) and 102% (inactive). The GFP response vs DMSO in test [2] was 95.1% (inactive) and 101% (inactive); in test [4] it was 84.8% (inactive) and 103% (inactive). For the same molecule, the percent response of DMSO control in [3] is 91.9% (inactive) and 102% (inactive). Also, the GFP response, % of DMSO in test [5] is 96.4% (inactive) and 102% (inactive). Besides, in test [6], the double positive events was 62.8% and 60.9%. For the same molecule, in test [6], the vesicle binding response is 247% (inactive) and 222% (inactive). Moreover, the inhibition in test [7] is -113% (inactive) and 1.62% (inactive); in test [11], -0.17% (inactive) and -5.67% (inactive); in [15], -11% (inactive) and 7% (inactive). Besides, in test [8], the superoxide response (% of plate) was 106% (inactive). Besides, the aptamer binding inhibition in [9] is 2% (inactive) and -4% (inactive). Also, the response in [10] was -5.11% (inactive); in test [12] it was 1.16% (inactive) and -26% (inactive). In addition, the binding (% of control) in test [13] was 95.8% (inactive) and 103% (inactive). In addition, the efflux inhibition (fraction of control) in test [14] was 0.61 (active) and 0.18 (inactive). In addition, the differentiation response in test [16] was 0.24% (inactive) and -3.43% (inactive).

As for `CCOC(=O)C1=C(C)NC(C)=C(C(=O)OC)C1c1cccc([N+](=O)[O-])c1` (stereo not given), the percent of DMSO control GFP in test [1] was 91.3% (inactive). Moreover, the GFP response vs DMSO in [2] was 124% (inactive); in test [4], 85.3% (inactive). Further, the percent response of DMSO control in test [3] was 95.2% (inactive). The GFP response, % of DMSO in [5] is 91.5% (inactive). The double positive events in test [6] turned out to be 63.3%. For the same molecule, the vesicle binding response in test [6] is 200% (inactive). In addition, the inhibition in test [7] was 8.4% (inactive); in [11], 41.2% (inactive); in test [15], 18% (inactive). The superoxide response (% of plate) in [8] is 104% (inactive). In addition, the aptamer binding inhibition in [9] was 2% (inactive). Moreover, the response is -11.6% (inactive) in test [10] and -3.09% (inactive) in test [12]. Moreover, the binding (% of control) in test [13] was 95.6% (inactive). The efflux inhibition (fraction of control) in [14] is 0.12 (inactive). Besides, the differentiation response in test [16] was -1.64% (inactive).

Turning to `CC(C)=CCCC1=CCC2C(=O)NNC(=O)C2C1` (stereo not given), the percent of DMSO control GFP in test [1] is 98.8% (inactive). For the same molecule, the GFP response vs DMSO in test [2] is 101% (inactive); in test [4] it was 99.9% (inactive). The percent response of DMSO control in [3] was 110% (inactive). Further, the GFP response, % of DMSO in [5] was 99.5% (inactive). This molecule came in with a double positive events in [6] of 50.6%. Besides, the vesicle binding response in test [6] is 61.5% (active). In addition, the inhibition is -3.16% (inactive) in [7], -0.62% (inactive) in test [11] and 4% (inactive) in [15]. Further, the superoxide response (% of plate) in test [8] is 104% (inactive). In addition, the aptamer binding inhibition in test [9] is 3% (inactive). The figures for the response in test [10] and in test [12] were -19.2% (inactive) and 51.2% (active), respectively. Moreover, the binding (% of control) in test [13] is 103% (inactive). In addition, the efflux inhibition (fraction of control) in [14] is -0.1 (inactive). The differentiation response in [16] is -10.4% (inactive).

`CN(C)[C@@H]1C(=O)C(C(N)=O)=C(O)[C@@]2(O)C(=O)C3=C(O)c4c(O)ccc(Cl)c4[C@@H](O)[C@H]3C[C@@H]12`: the percent of DMSO control GFP in [1] is 104% (inactive). The GFP response vs DMSO in [2] was 105% (inactive); in test [4], 104% (inactive). Further, the percent response of DMSO control in test [3] is 98.3% (inactive). Further, the GFP response, % of DMSO in [5] is 109% (inactive). The double positive events in test [6] was found to be 59.2%. Besides, in test [6], the vesicle binding response was 122% (inactive). For the same molecule, the inhibition in [7] was -7.93% (inactive); in [11] it was 10.7% (inactive); in test [15], -10% (inactive). For the same molecule, the superoxide response (% of plate) in test [8] was 96% (inactive). Also, the aptamer binding inhibition in test [9] is 10% (inactive). In addition, the response in test [10] was -15.7% (inactive); in test [12] it was -7.23% (inactive). The binding (% of control) in [13] is 101% (inactive). The efflux inhibition (fraction of control) in [14] is -0.17 (inactive). Further, the differentiation response in test [16] was 8.8% (inactive).

As to `O=C(O)c1ccc(N2C(=O)/C(=C\c3ccccc3)N=C2c2ccccc2)cc1`, in test [1], the percent of DMSO control GFP is 103% (inactive). Moreover, the GFP response vs DMSO in test [2] is 106% (inactive); in test [4], 110% (inactive). Further, the percent response of DMSO control in test [3] is 99.7% (inactive). In addition, in [5], the GFP response, % of DMSO was 98% (inactive). This molecule returned a double positive events in test [6] of 58.6%. In test [6], the vesicle binding response was 120% (inactive). For the same molecule, the inhibition in test [7] was -5.11% (inactive); in test [11], -10.8% (inactive); in test [15], -15% (inactive). For the same molecule, in [8], the superoxide response (% of plate) is 111% (inactive). The aptamer binding inhibition in test [9] is 2% (inactive). Besides, the response is -17.4% (inactive) in test [10] and -0.35% (inactive) in [12]. Besides, the binding (% of control) in [13] was 98.1% (inactive). Moreover, the efflux inhibition (fraction of control) in [14] was -0.2 (inactive). The differentiation response in test [16] was -0.18% (inactive).
